Measured values from PubChem BioAssay AID2806 (Sanford-Burnham Center for Chemical Genomics, 2010).
Out of some 330,000 compounds screened, about 660 (0.2%) were called active.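 The calls were made as follows: active = inhibition of at least 40% at 10 µM in the primary screen; inactive = the rest.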 Many of the other results were omitted from the sample, so actives are more common in it than they were.

These compounds were tested on intestinal alkaline phosphatase [Mus musculus] (assay: inhibitors of mouse IAP, primary screen, biochemical, luminescence, uHTS (AID 2806;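 also: plate controls were DMSO with enzyme for no effect and no enzyme wells for full effect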)). Conditions: purified mouse IAP, CDP-Star luminescence, 30 min; at 10 µM; stronger effect = higher value.
For `CCCCC(=O)Nc1ccc2c(c1)C(=O)NC2=O`, the inhibition was 7% (inactive).
`CCc1sc(C(=O)N2CCN(CC(=O)Nc3cccc(F)c3)CC2)cc1C` was tested, and the inhibition was 6.1% (inactive).
`COC(=O)c1ccc(CNC(=O)C2CCC(=O)N(Cc3cccc(F)c3)C2)cc1` (stereo unspecified) was tested, and the inhibition was 2.3% (inactive).
With `O=C1C=C(c2cc(C(F)(F)F)cc(C(F)(F)F)c2)C[C@@H](c2ccc3c(c2)OCO3)C1` the inhibition was 13.5% (inactive).
With `CC(C)S(=O)(=O)c1csc(NC(=O)Nc2ccc(Cl)cc2)c1Cl` the inhibition was -190% (inactive).
In the case of `O=C(CCCN=C1NS(=O)(=O)c2ccccc21)OCC(=O)c1ccc(F)c(F)c1`, the inhibition is reported as -12.2% (inactive).
With `CCN(CC)S(=O)(=O)c1cc(C(=O)Nc2ccccn2)ccc1C` the inhibition was 0.4% (inactive).
With `COc1ccc(NC(=O)C2CCC(CNc3c(N4CCCCC4)c(=O)c3=O)CC2)c(OC)c1` (stereo unspecified) the inhibition was -14.9% (inactive).
For `COc1cccc(N(C(=O)CNC(=O)c2ccco2)C(C(=O)NC2CCCCC2)c2cccnc2)c1` (stereo unspecified), the inhibition was -11.8% (inactive).
For `CC(C)Oc1ccc(CCc2nnc(SCC(=O)O)n2-c2ccccc2)cc1`, the inhibition was 3.2% (inactive).
In the case of `COc1cc(/C=N\Nc2nc(-c3cccs3)c(NC(C)=O)s2)ccc1O`, the inhibition is reported as 41% (active).
`CCOC(=O)/C(N=Nc1cc(C(=O)O)cc(C(=O)O)c1)=C(\O)CCl` was tested, and the inhibition was -0.2% (inactive).
In the case of `O=C(CN1CCN(C(=O)C2CCCO2)CC1)Nc1c(Cl)cccc1Cl` (stereo unspecified), the inhibition is reported as 3.1% (inactive).
In the case of `CC(C)NC(=S)Nc1cccc2cnccc12`, the inhibition is reported as 9.6% (inactive).
With `CCN(c1ccccc1)S(=O)(=O)c1ccc2[nH]c(=O)[nH]c2c1` the inhibition was 52.1% (active).
For `O=C(CCCN1C(=O)/C(=C/c2cccs2)SC1=S)Nc1ccc(O)cc1`, the inhibition was 10.9% (inactive).
In the case of `O=C(O)C1OC(C(=O)O)C2C1C(F)(F)C2(F)F` (stereo unspecified), the inhibition is reported as -3.4% (inactive).
For `Cc1occc1-c1nnc(SCC(=O)NC2CCCCC2)o1`, the inhibition was -1.8% (inactive).
For `CCn1c(C)c(C)c2cc(C(=O)N3CCN(c4cccc(C)c4C)CC3)ccc21`, the inhibition was 1.5% (inactive).
For `O=c1ccc2c(-c3ccccc3S(=O)(=O)O)c3ccc(O)c(O)c3oc-2c1O`, the inhibition was 64.9% (active).
With `Cc1ccc(S(=O)(=O)NCC(=O)NNC(=O)c2ccc(Br)cc2)cc1C` the inhibition was 28.4% (inactive).
With `NC(=O)c1ccc(Nc2ccc3c(c2)CCC3)c([N+](=O)[O-])c1` the inhibition was 11.2% (inactive).
`CCCCN(C)CCNC(=O)C1CCCN(S(=O)(=O)c2cccc3nsnc23)C1` (stereo unspecified) was tested, and the inhibition was 4.9% (inactive).
For `CCC(=O)Nc1ccc(-c2ccc(N3CCCCC3)nn2)cc1`, the inhibition was 6.7% (inactive).
With `CC(=O)N1CC[n+]2c(-c3ccc([N+](=O)[O-])cc3)csc21` the inhibition was 7.9% (inactive).
In the case of `COc1cc(C2CC(=O)c3cnc(NC(C)=O)nc3C2)cc(OC)c1OC` (stereo unspecified), the inhibition is reported as 6.1% (inactive).
